# PD-1 reverse act = reversal of PD-1 mediated T-cell inhibition | 29,000 tested, under 10 active | AID 2316 | activation, % (no concentration beside the values) | primary human CD4 T cells, PD-L1 beads, CellTiter-Glo 96 h; call rule not given here;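 further: 0% = median vehicle wells and 100% = positive control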
# MITF inh = MITF inhibition | TRPM1 promoter luciferase, luminescence, 24 h | inhibition, % (test concentration not listed) | 37,000 tested, 0.28% active; in the data active means inhibition above about 85%;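 further: human melanocyte line stably carrying TRPM1 promoter luciferase reporter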
# YB-1 expr inh = YB-1 expression inhibition. 30,000 tested, 0.37% active. delta delta Cp (YB-1 minus CDIP) (test concentration not listed). AID 434959. U2OS, qRT-PCR YB-1 vs CDIP delta delta Cp, 16 h; stronger effect = higher value; zero = DMSO, each unit about twofold;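 active means delta delta Cp rounded down to an integer at or above 3, about 3 SD of DMSO wells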;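 further: higher means less YB-1 transcript or more CDIP transcript relative to DMSO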
# NOMO-1 viab = STK33 inhibitor candidate reducing NOMO-1 cell viability | NOMO-1 AML viability, CellTiter-Glo luminescence, 72 h | inhibition, % (test concentration not listed) | 37,000 tested, 7.5% active | AID 2330; in the data active means inhibition above about 80%
# Hedgehog inh = Sonic Hedgehog pathway inhibition | Shh-LIGHT2 Gli-luciferase reporter, 30 h | inhibition, % (concentration not given with the values) | 22,000 tested, 2.1% active | AID 2313;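 active means mean inhibition across valid replicates above about 65%, limit read from the data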;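 further: pathway switched on by Shh-conditioned medium diluted 1 in 25 in low serum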
# An asterisk follows results filed as active; . = no result given. An excerpt weighted towards active compounds, which were near 7.4% of everything screened.
SMILES,PD-1 reverse act,MITF inh,YB-1 expr inh,NOMO-1 viab,Hedgehog inh
Cc1cc(Cl)ccc1N(CC(=O)Nc1c(C)n(C)n(-c2ccccc2)c1=O)S(C)(=O)=O,3,-8,.,-10,.
CN(C(=O)C(Cl)Cl)c1ccc(OC(=O)c2ccco2)cc1,0,-1,3.7*,4,-20
COc1ccc(NC(=O)Nc2ccc3c(c2)C(=O)N([C@H](C)CO)C[C@@H](C)[C@@H](CN(C)Cc2ccncc2)O3)cc1,0,-11,-0.25,7,0
COc1ccccc1NC(=O)COc1ccc2oc3c(c2c1)CCCC3,0,-11,-0.21,36,13
C[C@@H]1CN([C@@H](C)CO)C(=O)c2cccc(NC(=O)C3CCOCC3)c2O[C@@H]1CN(C)Cc1ccc(C(=O)Nc2ccccc2N)cc1,-2,6,-0.25,126*,.
C[C@@H]1CN([C@@H](C)CO)C(=O)c2cc(NC(=O)C3CC3)ccc2O[C@@H]1CN(C)S(=O)(=O)c1ccc(Cl)cc1,-1,2,-0.13,4,4
C[C@@H]1CN([C@H](C)CO)C(=O)Cc2cc(NC(=O)NC3CCCCC3)ccc2O[C@H]1CN(C)Cc1ccncc1,2,8,0.17,6,9
C[C@@H]1CN([C@@H](C)CO)C(=O)c2cccc(NC(=O)Nc3ccc(C(F)(F)F)cc3)c2O[C@H]1CN(C)S(=O)(=O)c1cccs1,.,11,0.054,88*,2
C[C@@H]1CN([C@H](C)CO)C(=O)c2cccc(NC(=O)C3CC3)c2O[C@@H]1CN(C)Cc1ccc(-c2ccccc2)cc1,2,-6,-0.48,17,23
Cn1c(SCC(=O)NCCO)nc2ccccc2c1=O,1,-19,.,-12,.
COc1ccc(N(CC(=O)Nc2cccc(Cl)c2Cl)S(C)(=O)=O)cc1OC,0,-15,.,9,.
Cc1ccc(S(=O)(=O)Nc2ccc3c(c2)C(=O)N([C@@H](C)CO)C[C@H](C)[C@@H](CN(C)Cc2ccc(-c4ccccc4)cc2)O3)cc1,0,3,0.19,59,.
C[C@H](CO)N1C[C@H](C)[C@H](CN(C)Cc2ccc(Cl)c(Cl)c2)Oc2ccc(NC(=O)Nc3ccc(F)cc3)cc2CC1=O,-1,3,-0.11,75,14
CCc1nc(-n2nnc3cc(C)c(C)cc32)c2c3c(sc2n1)CCCC3,1,33,-0.23,32,-4
COc1ccc(NC(=O)Nc2cccc3c2O[C@H](CN(C)Cc2ccc(Oc4ccccc4)cc2)[C@H](C)CN([C@@H](C)CO)C3=O)cc1,-4,2,0.13,113*,36
C[C@H](CO)N1C[C@H](C)[C@@H](CN(C)S(=O)(=O)c2ccc(F)cc2)Oc2c(NC(=O)Nc3ccc(F)cc3)cccc2C1=O,0,1,0.58,29,29
C[C@@H]1CN([C@H](C)CO)C(=O)Cc2cc(NS(=O)(=O)c3ccc(F)cc3)ccc2O[C@H]1CN(C)Cc1ccc(C(F)(F)F)cc1,-3,5,-0.16,127*,28
C=C(C)C(O)C(O)c1c(OC)ccc2ccc(=O)oc12 (configuration not stated),0,0,1.4,-8,2
CC1=CC2OC3[C@H](O)C[C@](C)([C@@]2(CO)CC1=O)[C@]31CO1 (some centres not stated),-2,47,-0.49,119*,95*
CN(CC(=O)Nc1ccccc1-c1ccccc1)S(=O)(=O)c1ccc(Br)cc1,0,11,.,29,.
CN(C)C(=O)COc1cc2oc(=O)c3c(c2cc1Cl)CCC3,1,-7,-0.29,-6,.
CS(=O)(=O)N(CC(=O)NC1CCCCCC1)c1ccc(F)cc1,0,-1,.,4,.
C[C@H]1CN([C@@H](C)CO)C(=O)c2cccc(NC(=O)Nc3cccc4ccccc34)c2O[C@H]1CN(C)Cc1ccc(Oc2ccccc2)cc1,-3,17,-0.78,93*,-30
C[C@H]1CN([C@@H](C)CO)C(=O)Cc2cc(NC(=O)CCCCCC(=O)Nc3ccccc3N)ccc2O[C@@H]1CN(C)Cc1ccc(Cl)c(Cl)c1,0,13,-0.72,92*,.
COC(=O)c1c(N)n(CCc2ccccc2)c2nc3ccccc3nc12,-1,-13,-0.093,32,-28
SMILES,PD-1 reverse act,MITF inh,YB-1 expr inh,NOMO-1 viab,Hedgehog inh
O=C(CC1(O)C(=O)Nc2ccc(F)cc21)c1ccco1 (configuration not stated),1,28,.,38,.
COc1cc(N)c(Cl)cc1C(=O)O,1,11,-0.93,25,.
Cc1ccc(S(=O)(=O)N[C@H](Cc2ccccc2)C(=O)CCl)cc1,-9,16,0.029,98*,9
C[C@H]1CN([C@@H](C)CO)C(=O)Cc2cc(NC(=O)NC3CCCCC3)ccc2O[C@H]1CN(C)Cc1ccc(-c2ccccc2)cc1,-8,25,-0.0062,114*,37
C[C@@H]1CN([C@@H](C)CO)C(=O)c2cc(NC(=O)C3CC3)ccc2O[C@H]1CN(C)S(=O)(=O)c1ccc(Cl)cc1,-2,-11,-0.27,-1,67*
CC(C)(C)[C@]1(O)CCN2C[C@H]3c4ccccc4CCc4cccc(c43)[C@@H]2C1,.,30,-0.74,33,78*
O=C(COc1ccc2ccccc2c1Br)Nc1ccccc1C(=O)N1CCCCC1,0,29,.,34,.
Cc1noc(COc2ccccc2)c1C(=O)Sc1ccc(F)cc1F,-3,-2,0.22,123*,.
C[C@@H]1CN([C@@H](C)CO)C(=O)Cc2cc(NC(=O)C3CCCCC3)ccc2O[C@@H]1CN(C)Cc1ccc(Cl)c(Cl)c1,.,37,-0.094,123*,.
CCc1ccc(OCC(=O)Nc2cc(OC)ccc2OC)c(Br)c1,-1,-57,.,-7,.
C[C@@H]1CN([C@@H](C)CO)C(=O)c2cc(NC(=O)Nc3ccc(C(F)(F)F)cc3)ccc2O[C@H]1CN(C)Cc1ccc2c(c1)OCO2,-3,-3,-0.067,59,.
C=CC[n+]1ccc2ccccc2c1,2,10,0.17,4,-22
C[C@@H]1CN([C@@H](C)CO)C(=O)Cc2cc(NC(=O)CCCCCC(=O)Nc3ccccc3N)ccc2O[C@@H]1CN(C)Cc1ccccc1,-1,18,-0.7,113*,.
Cn1c(SCC(=O)N2c3ccccc3Sc3ccccc32)nnc1-c1ccccc1Cl,1,16,.,22,.
Cc1nn(C(C)(C)C)c(OC(=O)c2cccc(Br)c2)c1S(=O)(=O)c1ccccc1,-2,52,.,119*,.
C[C@H](CO)N1C[C@H](C)[C@H](CN(C)CC2CCCCC2)Oc2ccc(NC(=O)Nc3ccc(C(F)(F)F)cc3)cc2C1=O,-6,0,-0.14,116*,40
C[C@H](CO)N1C[C@H](C)[C@H](CN(C)Cc2ccc(C(=O)Nc3ccccc3N)cc2)Oc2ccc(NC(=O)c3ccncc3)cc2CC1=O,-3,5,-0.48,128*,.
Cc1cc(-c2nnc(SCC(=O)c3ccccc3Cl)n2C)no1,-9,7,0.07,34,-35
O=C(O)CCc1ccc(F)cc1,1,6,0.24,-17,-5
CNc1cc(NC)c2ncnc3c2c1C(=O)c1ccccc1-3,0,-15,-0.62,25,.

# Bioassay records: PubChem, Broad Institute
